In PubChem BioAssay (NCI):
About 83,000 compounds went through this panel and 20% of them were active in at least one assay; those are over-represented in the sample as a whole.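 The endpoint reported here, percent growth, reads 100 for growth as untreated, 0 for no net growth and -100 for all cells dead.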 Unmarked numbers belong to inactive results. Calls of active or inactive are those of the source. The calls were made as follows: active = growth percent below 10; inactive = the rest.

Key:
Experiment in all cases: NCI-60 one-dose screen, 48 h (100 = growth as untreated, 0 = no growth, -100 = all killed)
Details in all cases: 10 µM
[1] = test system: DU-145 prostate
[2] = test system: K-562 leukemia
[3] = test system: MALME-3M melanoma
[4] = test system: MDA-MB-231 breast
[5] = test system: RXF 393 renal
[6] = test system: SF-268 CNS
[7] = test system: SF-295 CNS
[8] = test system: SF-539 CNS
[9] = test system: UACC-257 melanoma
[10] = test system: M14 melanoma

SMILES | growth [1] | growth [2] | growth [3] | growth [4] | growth [5] | growth [6] | growth [7] | growth [8] | growth [9] | growth [10]
COc1ccc(C2CC(c3ccc(-c4ccccc4)cc3)=NN2c2ccc(S(N)(=O)=O)cc2)cc1 (stereo not given) | 83.2% | 52.7% | 95.8% | 69.6% | 73.3% | 68% | 86.5% | 98.7% | 82.7% | 89.6%
CCCCCCCCCCCCc1ccc(C(=O)/C=C/C(=O)O)cc1 | 89.8% | -5.52% (active) | 69.1% | 29.4% | 80.8% | 100% | 80.2% | 76.5% | 96.1% | 62.1%
COc1cc(C2=Nc3c/c(=C\c4c(O)[nH]c5ccc(Cl)cc45)ccc3=N2)cc(OC)c1OC | 4.46% (active) | 17.3% | -51.8% (active) | 2.35% (active) | 1.13% (active) | -51.5% (active) | 83.3% | -52.4% (active) | -77% (active) | -21.6% (active)
O=C(/C=C/c1ccc(Cl)cc1)c1ccc(Br)cc1 | 101% | 97.5% | 102% | 102% | 114% | 102% | 95.9% | 94% | 106% | 100%
CN(C)c1ccc2c(c1)OC(N)=C(C#N)C2c1ccc2c(c1)CCO2 (stereo not given) | 26.7% | 17% | 87.5% | 21.7% | 23.5% | 47.7% | -3.28% (active) | -0.663% (active) | 58% | 10%
COc1cccc2c1C(=O)c1c(O)c3c(c(O)c1C2=O)C[C@@](O)(C(=O)COC(=O)c1cccnc1)C[C@@H]3OC1CC(N)C(O)C(C)O1 (stereo not given in full) | 7.78% (active) | 1.5% (active) | -66.7% (active) | -18.6% (active) | -64.5% (active) | -30% (active) | -56.8% (active) | -36.4% (active) | -54.7% (active) | -43.4% (active)
